Consider three compounds from PubChem BioAssay AID2284203 (EPA ToxCast).

Active and inactive are the calls of the source. Rule for the calls: active = hit-call score of the fitted dose curve at least 0.9, where 1 is the maximum; inactive = score below 0.9.

In this assay the target is human Serotonin Transporter (SET), SLC6A4 (gene 6532) (UniProt P31645). The experiment in a line: ERF_FR_TR_hSLC6A4: Eurofins (ERF) Radioligand Binding LeadHunter Assay for human Serotonin Transporter (SET) human Agonism. How it is done: ERF_FR_TR_hSLC6A4 is a biochemical, single-readout assay that uses extracted gene-proteins in a cell-free assay. Measurements were taken 1 hour after chemical dosing in a 96-well plate. See SET Human Serotonin Transporter Binding (Antagonist Radioligand) Assay, Cerep.ERF_FR_TR_hSLC6A4 is an assay component calculated from the ERF_FR_TR_hSLC6A4 assay. It is designed to measure radioligand binding using a type of binding reporter as detected by scintillation counting with radiometry technology.Data from the assay component ERF_FR_TR_hSLC6A4 was analyzed at the assay endpoint, ERF_FR_TR_hSLC6A4, in the positive analysis fitting direction relative to DMSO as the negative control and baseline of activity. Using a type of binding reporter, loss-of-signal activity can be used to understand changes in enzymatic activity as they relate to gene SLC6A4. To generalize the intended target to other relatable targets, this assay endpoint is annotated to the transporter intended target family, where the subfamily is SLC6 / Monoamine.
human Serotonin Transporter (SET), SLC6A4 (gene 6532), sequence (P31645 whole entry, looked up): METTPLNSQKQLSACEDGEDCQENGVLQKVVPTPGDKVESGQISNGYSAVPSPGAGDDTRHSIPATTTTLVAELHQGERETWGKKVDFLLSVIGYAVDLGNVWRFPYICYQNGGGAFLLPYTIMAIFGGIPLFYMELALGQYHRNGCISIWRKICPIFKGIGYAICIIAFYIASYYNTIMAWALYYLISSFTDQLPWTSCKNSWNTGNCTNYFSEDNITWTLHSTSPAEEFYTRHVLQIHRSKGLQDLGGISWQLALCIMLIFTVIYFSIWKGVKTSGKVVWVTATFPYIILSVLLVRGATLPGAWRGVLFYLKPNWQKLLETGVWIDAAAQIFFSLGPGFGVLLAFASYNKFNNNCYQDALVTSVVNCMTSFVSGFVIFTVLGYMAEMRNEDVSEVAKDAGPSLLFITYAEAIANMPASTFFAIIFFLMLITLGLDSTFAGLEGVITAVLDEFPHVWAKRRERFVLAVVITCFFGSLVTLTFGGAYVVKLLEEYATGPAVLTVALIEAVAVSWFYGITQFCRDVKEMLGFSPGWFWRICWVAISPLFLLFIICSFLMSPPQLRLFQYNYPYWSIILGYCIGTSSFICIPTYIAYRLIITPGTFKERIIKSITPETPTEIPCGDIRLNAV
Human recombinant serotonin transporter expressed in human HEK-293 cells are used in modified Tris-HCl buffer pH 7.4. A 2 ug aliquot is incubated with 0.4 nM [3H]Paroxetine for 60 minutes at 25C. Non-specific binding is estimated in the presence of 10 uM imipramine. Transporters are filtered and washed. The filters are then counted to determine [3H]Paroxetine specifically bound. Compounds are screened at 10 uM. Membrane protein may change from lot to lot; the concentration used will be adjusted if necessary.
As for `COc1cc(/C=C/C(=O)CC(=O)/C=C/c2ccc(O)c(OC)c2)ccc1O`, the AC50 was 2.12 µM (active).

Turning to `O=C(/C=C/c1ccc(O)cc1)CC(=O)/C=C/c1ccc(O)cc1`, the AC50 is 3.2 µM (active).

With `CCCCC[C@H](O)CC(=O)CCc1ccc(O)c(OC)c1`, the outcome was inactive.

In general, AC50 refers to the concentration giving half of the maximal activity seen.
